Format in all cases: functional
Assay [1] concerns Plasmodium falciparum. The experiment in a line: GSK_TCMDC: Inhibition of Plasmodium falciparum 3D7 in whole red blood cells, using parasite LDH activity as an index of growth. Test compounds present at 2uM.
Assay [2] relates to Plasmodium falciparum. The experiment in a line: GSK_TCMDC: Inhibition of Plasmodium falciparum Dd2 in whole red blood cells, using parasite LDH activity as an index of growth. Test compounds present at 2uM.
Assay [3] deals with HepG2. The experiment in a line: GSK_TCMDC: Percent inhibition of human HepG2 cell line. Test compounds present at 10uM.

This is an account of results in ChEMBL document CHEMBL1157539, “Thousands of chemical starting points for antimalarial lead identification” (Nature, 2010).

Structures are written as SMILES. “And” between values parts separate entries of the source, which are not always exact repeats. Equal entries are not always repeated.

For the compound `CCCCCNc1nc(Nc2ccccc2C)nc2ccccc12.Cl`, the Inhibition is 100% in assay [1], 30% in assay [2] and 5% in assay [3].
In the case of `COc1ccc(CNCc2ccc(-c3ccc(-c4nc5ccccc5[nH]4)cc3)cc2)cc1.O=C(O)C(F)(F)F`, the Inhibition in assay [1] is on record as 100%; in assay [2], 89%; in assay [3], 63%.
Consider `O=[N+]([O-])c1cccc(Nc2cncc(-c3ccc(CO)cc3)c2)c1`, for which the Inhibition in assay [1] was determined as 85%; in assay [2], 96%; in assay [3], 16%.
As to `CC(C)NCc1cccc(-c2ccc(-c3nc4cc(C(F)(F)F)ccc4[nH]3)cc2)c1.O=C(O)C(F)(F)F`, the Inhibition in assay [1] came to 99%; in assay [2] it was 96%; in assay [3], 7%.
For `COc1ccc(NC(=O)[C@H](CC(C)C)Nc2cc(C)nc(NCc3cccc(C)c3)n2)cc1.O=C(O)C(F)(F)F` the same measures were 100%, 90% and 24%.
For `CC(C)n1nc(C(=O)N2CCN(c3ccccc3)CC2)c2ccccc2c1=O` the same measures were 96%, 3% and 34%.
For `CCN(CC)CCNc1ccnc2[nH]c3ccc(I)cc3c12` the same measures were 100%, 95% and 14%.
For `COc1cc(Cc2cnc(N)nc2N)cc(OC)c1OCCNC(=O)[C@@H](N)CCC(=O)O.Cl`, the Inhibition worked out at 96% in assay [1], 0% in assay [2] and 0% in assay [3].
For `OC(CNCCc1ccccc1)Cn1c2ccc(Cl)cc2c2cc(Cl)ccc21` (configuration not stated), the Inhibition in assay [1] is listed as 98%; in assay [2], 96%; in assay [3] it was 53%.
For the compound `CCOC(=O)c1ccc2[nH]c(-c3ccc(C(=O)NC4CCN(Cc5ccccc5)CC4)s3)nc2c1`, the Inhibition is reported as 100% in assay [1], 95% in assay [2] and 32% in assay [3].
In the same order, the values of `Cc1cc(N/N=C/c2cccc([N+](=O)[O-])c2)c2ccccc2n1` are 100%, 98% and 0%.
In the case of `COCCn1c(Sc2ncnc3sccc23)nc2ccccc21`, the Inhibition in assay [1] worked out at 95%; in assay [2] it was 72%; in assay [3], 0%.
In the same order, the values of `Cl.N=C(N)Nc1ccc(OCCCCCOc2ccc(NC(=N)N)c(Cl)c2)cc1Cl` are 92%, 92% and 18%.
Turning to `COc1ccccc1NC(=O)Nc1ccc(-c2cccc(-c3nc4ccccc4[nH]3)c2)cc1`, the Inhibition in assay [1] is recorded as 100%; in assay [2], 25%; in assay [3], 42%.
For `Br.c1cc(C2=NC3CCCCC3N2)ccc1OCCCCCOc1ccc(C2=NC3CCCCC3N2)cc1` (configuration not stated) the same measures were 100%, 23% and 80%.
In the same order, the values of `Nc1cccc(-c2ccc3ccnc(N)c3c2)c1` are 91%, 66% and 30%.
For `Cl.N=C(N)c1ccc2[nH]c(SCc3ccccc3)nc2c1` the same measures were 97%, 100% and 0%.
`CC(C)Oc1cc2c(cc1NS(=O)(=O)c1ccc(-c3cccs3)cc1)CCN(C)CC2.Cl`: the values for the Inhibition in assay [1], in assay [2] and in assay [3] were 88%, 9% and 9%, respectively.
Regarding `CCn1c(Sc2ccc(C#N)c([N+](=O)[O-])c2)nnc1-c1ccc(OC)cc1`, the Inhibition is recorded as 98% in assay [1], 94% in assay [2] and 0% in assay [3].
For `OCc1ccc(-c2cncc(Nc3ccc(F)c(Cl)c3)c2)cc1` the same measures were 92%, 99% and 2%.
`CCOC(=O)c1ccc(NC(=O)Nc2ccc(-c3cccc(-c4nc5cc(F)ccc5[nH]4)c3)cc2)cc1`: the Inhibition came out at 100% in assay [1], 100% in assay [2] and 98% in assay [3].
As for `O=C1Nc2cccc3c2C1(CCCCN1CCC(c2cc4ccncc4[nH]2)CC1)CCC3` (configuration not stated), the Inhibition in assay [1] is 99% and 97%; in assay [2], 0%; in assay [3], 0%.
On to `Cc1cc(N[C@@H](Cc2ccccc2)C(=O)NCc2cccc(F)c2)nc(NCC2CCCCC2)n1.O=C(O)C(F)(F)F`, for which the Inhibition in assay [1] turned out to be 100%; in assay [2], 42%; in assay [3], 43%.
For `COc1ccc2nccc([C@@H](O)CN3CCC(NC[C@H](Cc4ccccc4)NC(=O)OC(C)(C)C)CC3)c2c1.O=C(O)C(=O)O` the same measures were 98%, 86% and 18%.
For `COc1ccc2ncc(F)c([C@@H](O)CN3CCC(NCc4cc(C#N)c5c(c4)CCO5)CC3)c2n1` the same measures were 92%, 50% and 15%.
For the compound `CCCNc1ccc2nccc(CCN3CCC(NCc4ccc5c(c4)NC(=O)CS5)CC3)c2n1.Cl`, the results for the Inhibition in assay [1], in assay [2] and in assay [3] were 94%, 17% and 0%, respectively.
For `Cc1cc(C)c(C)c(S(=O)(=O)N2CCCCC(c3ccc(F)c(F)c3)=N2)c1C`, the Inhibition in assay [1] was 86%; in assay [2], 60%; in assay [3], 5%.
With `COc1ccc(-n2c(=O)c3c(n4c(SC(C)C)nnc24)-c2ccccc2CC32CCCCC2)cc1`, the values for the Inhibition in assay [1], in assay [2] and in assay [3] were 99%, 15% and 0%, respectively.
In the case of `CCN1CCC(N(Cc2ccc(-c3ccc(C(F)(F)F)cc3)cc2)C(=O)Cn2c(CCc3cccc(F)c3F)cc(=O)c3ccc(OCc4ccccc4)cc32)CC1.O=C(O)C(O)C(O)C(=O)O`, the Inhibition in assay [1] came to 100%; in assay [2] it was 86%; in assay [3], 60%.

Broadly, the Inhibition is the percentage by which the read-out fell short of the control.
